Laboratory results as given in the antibiotic and cytotoxicity screens of Wong et al. (2023).
The campaign covered roughly 39,000 compounds. About 3,300 (8.5%) were called active. This is one part of a sample in which actives are shown more often than they occur.

Test system: HepG2
Experiment: cytotoxicity call (relative viability < 0.9)
Settings: 10 µM

SMILES	cytotoxicity call
O=C1N[C@H](Cc2ccccc2)COC(=O)[C@@H](Cc2ccc(F)cc2)CCC=CC[C@@H]1CC(=O)N(CCO)Cc1ccccc1	inactive
CO/N=C1\C[C@]2(C[C@@H]3C[C@@H](C/C=C(\C)C[C@@H](C)/C=C/C=C4\CO[C@@H]5[C@H](O)C(C)=C[C@@H](C(=O)O3)[C@]45O)O2)O[C@H](/C(C)=C/C(C)C)[C@H]1C	active
C[C@H](CO)N1C[C@H](C)[C@H](CN(C)Cc2ccc(Oc3ccccc3)cc2)Oc2c(NC(=O)Nc3cccc4ccccc34)cccc2C1=O	inactive
COc1ccc([Si](C)(C)[C@@H]2[C@@H](CC(=O)N3Cc4ccccc4C[C@H]3CO)O[C@]3(C(=O)N(Cc4cccc(N5C(=O)c6cccc7cccc5c67)c4)c4ccccc43)[C@H]2C)cc1	inactive
CO[C@@H]1CN(C)C(=O)c2ccc(NC(=O)C3CC3)cc2OC[C@H](C)N(C(=O)C2CCOCC2)C[C@@H]1C	inactive
C=CN1CCCC1=O	inactive
C[C@@H]1CN([C@H](C)CO)C(=O)CCCn2nncc2CO[C@H]1CN(C)S(=O)(=O)c1cn(C)cn1	inactive
CNC(=O)C[C@@H]1CC[C@H]2[C@@H](COC[C@H](O)CN2C(=O)c2ccc3c(c2)OCO3)O1	inactive
COc1ccc(CN(C)C[C@H]2OCCCC[C@@H](C)Oc3ccc(NS(=O)(=O)c4ccc(C)cc4)cc3C(=O)N([C@@H](C)CO)C[C@@H]2C)cc1	inactive
C[C@H]1CN([C@@H](C)CO)C(=O)Cc2cc(NS(C)(=O)=O)ccc2O[C@@H]1CN(C)C(=O)Nc1ccccc1	inactive
C[C@@H]1CN([C@H](C)CO)C(=O)c2cc(C#Cc3ccccc3)cnc2O[C@@H]1CN(C)S(=O)(=O)c1ccccc1F	inactive
C[C@@H]1CCCCO[C@H](CN(C)S(=O)(=O)c2cccs2)[C@H](C)CN([C@@H](C)CO)C(=O)c2cc(NS(=O)(=O)c3cn(C)cn3)ccc2O1	inactive
Cn1cnnc1Sc1c([N+](=O)[O-])ncn1C	inactive
C[C@@H]1O[C@@H](O[C@H]2[C@H](O)[C@@H](O)[C@H](OC(=O)[C@]34CCC(C)(C)C[C@H]3C3=CC[C@H]5[C@@]6(C)CC[C@H](O[C@@H]7O[C@H](C(=O)O)[C@@H](O)[C@H](O)[C@H]7O)C(C)(C)[C@@H]6CC[C@@]5(C)[C@]3(C)CC4)O[C@@H]2CO)[C@H](O)[C@H](O)[C@H]1O	inactive
Cc1noc(C)c1S(=O)(=O)Nc1ccc2c(c1)CC(=O)N([C@H](C)CO)C[C@@H](C)[C@H](CN(C)Cc1ccc(Oc3ccccc3)cc1)O2	inactive
C[C@@H]1CN([C@@H](C)CO)C(=O)c2cc(C#CCc3ccccc3)cnc2O[C@H]1CN(C)C(=O)C1CCOCC1	inactive
Cc1ccc(S(=O)(=O)N(C)C[C@H]2OCCCC[C@H](C)Oc3ccc(NC(=O)Nc4ccc(C(F)(F)F)cc4)cc3C(=O)N([C@@H](C)CO)C[C@@H]2C)cc1	inactive
C[C@@H]1CCCCO[C@@H](CN(C)Cc2ccc(C(F)(F)F)cc2)[C@H](C)CN([C@@H](C)CO)C(=O)c2cc(NC(=O)Nc3ccc(C(F)(F)F)cc3)ccc2O1	inactive
CC(=O)N(O)CCCCCNC(=O)CCC(=O)N(O)CCCCCNC(=O)CCC(=O)N(O)CCCCCN	active

SMILES	cytotoxicity call
COc1ccc(S(=O)(=O)Nc2ccc3c(c2)C(=O)N([C@H](C)CO)C[C@@H](C)[C@H](CN(C)Cc2ccc(-c4ccccc4)cc2)O3)cc1	inactive
CCC1(O)C(=O)OCc2c1cc1n(c2=O)Cc2cc3cc(O)ccc3nc2-1 (configuration not stated)	inactive
COCC#Cc1cnc2c(c1)C(=O)N([C@@H](C)CO)C[C@H](C)[C@H](CN(C)C(=O)c1cnccn1)O2	inactive
Cc1noc(C)c1NC(=O)N(C)C[C@H]1Oc2c(NS(C)(=O)=O)cccc2C(=O)N([C@@H](C)CO)C[C@H]1C	inactive
COc1ccc(NC(=O)Nc2ccc3c(c2)CC(=O)N([C@@H](C)CO)C[C@@H](C)[C@@H](CN(C)Cc2ccc(-c4ccccc4)cc2)O3)cc1	active
O=C(C[C@H]1C[C@@H]2c3cc(NC(=O)c4ccc5c(c4)OCO5)ccc3O[C@@H]2[C@@H](CO)O1)NCc1ccc(Oc2ccccc2)cc1	active
C[C@H]1CN([C@@H](C)CO)C(=O)c2cc(NC(=O)Nc3ccccc3)ccc2O[C@@H]1CN(C)C(=O)Nc1cccc2ccccc12	inactive
COc1ccc(S(=O)(=O)Nc2ccc3c(c2)C(=O)N([C@H](C)CO)C[C@@H](C)[C@H](CN(C)C(=O)NC2CCCCC2)OCCCC[C@H](C)O3)cc1	inactive
C[C@@H]1CCCCO[C@@H](CN(C)Cc2ccc(Cl)c(Cl)c2)[C@@H](C)CN([C@H](C)CO)C(=O)c2cc(NS(=O)(=O)c3ccc(F)cc3)ccc2O1	active
C[C@@H]1O[C@@H](O[C@H]2[C@H](O[C@H]3[C@H](O)[C@@H](O[C@@H]4O[C@H](CO)[C@@H](O)[C@H](O)[C@H]4O)[C@H](O[C@H]4CC[C@]5(C)[C@H]6CC[C@]78OC[C@@]9(CCC(C)(C)C[C@@H]97)[C@H](O)C[C@@]8(C)[C@]6(C)CC[C@H]5C4(C)C)O[C@@H]3C(=O)O)O[C@H](CO)[C@H](O)[C@@H]2O)[C@H](O)[C@H](O)[C@H]1O	active
NC(=O)c1ccc[n+](CC(=O)c2ccccc2)c1	inactive
C[C@H](CO)N1C[C@H](C)[C@H](CN(C)C(=O)Nc2cccc(Cl)c2Cl)OCc2ccccc2-c2ccccc2C1=O	inactive
NC(=O)NC(=O)C[C@H]1Nc2ccccc2NC1=O	inactive
Cn1ccc(C(=O)N2CC[C@@H]3OCCN(S(C)(=O)=O)[C@@H]3C2)n1	inactive
CS(=O)(=O)NCc1cnc2n1CCN(C[C@H]1CCOC1)CC2	inactive
C[C@H]1CN([C@@H](C)CO)C(=O)c2cccc(NS(=O)(=O)c3cn(C)cn3)c2O[C@H]1CN(C)S(C)(=O)=O	inactive
C[C@@H]1CN([C@@H](C)CO)C(=O)c2cc(NC(=O)c3ccccc3)ccc2O[C@@H](C)CCCCO[C@@H]1CN(C)Cc1ccc2c(c1)OCO2	inactive
C[C@@H]1CCCCO[C@@H](CN(C)S(=O)(=O)c2cccs2)[C@@H](C)CN([C@@H](C)CO)C(=O)c2cc(NS(=O)(=O)c3ccc(Cl)cc3)ccc2O1	active
